Screens from PubChem BioAssay.
Tcruzi prolif = blocks T. cruzi growth in NIH3T3 culture; T. cruzi beta-gal in NIH3T3, GalScreen luminescence, 90 h; inhibition, % at 8.34 µM; actives 5.9% (n = 77,000); AID 624255;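 active = mean inhibition above about 93%, with at least 55% of replicates each passing it, limit read from the data, passing the limit was not always enough; inconclusive = only one of those two conditions holds; inactive = neither condition holds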
Pf Dd2 growth = inhibitors of Plasmodium falciparum Dd2 growth; P. falciparum Dd2 growth, SYBR Green, 72 h; stronger effect = lower value; activity change, % at 10 µM; actives 2.3% (n = 94,000); in the data active = activity change below about -80%; inconclusive = no clear call, values can overlap the other calls
C diff HTS = C. difficile growth inhibition. Clostridium difficile clinical isolate growth, OD600, 24 h; stronger effect = lower value. growth activity, negative = inhibition, % at 16 µg/mL (by protocol). actives 0.25% (n = 86,000);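 active = mean growth activity at or below -80% and every replicate also at or below -80%; inconclusive = mean at or below -80% but some replicate above -80%; inactive = mean growth activity above -80%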
Of the large screens only hits and unclear results are named; the others gave an inactive call; ! = a repeat was not active. This is a sample that favours compounds with a hit; in the whole collection about 6.7% have one here.

COc1ccc(S(=O)(=O)N2CCC3(CC2)CN(C(=O)CN(C)C)[C@@H](CO)c2c3c3ccc(OC)cc3n2C)cc1	Pf Dd2 growth -88.3 (no result: Tcruzi prolif)
COCC#Cc1ccc2c(c1)O[C@@H](CN(C)C(=O)c1ccccc1F)[C@H](C)CN([C@H](C)CO)S2(=O)=O	none
C[C@@H]1CN([C@@H](C)CO)C(=O)c2cc(NC(=O)Cc3ccccc3)ccc2O[C@@H]1CN(C)Cc1ccc(C(=O)Nc2ccccc2N)cc1	Pf Dd2 growth -86
O=C(NCC[C@H]1CC[C@H](NS(=O)(=O)c2cccc(F)c2)[C@H](CO)O1)C1CC1	none (no result: C diff HTS)
C[C@H](CO)N1C[C@H](C)[C@@H](CN(C)S(C)(=O)=O)OCc2ccccc2-c2ccccc2C1=O	none
CCCN(C)C[C@@H]1Oc2cc(C#Cc3cccnc3)ccc2S(=O)(=O)N([C@@H](C)CO)C[C@@H]1C	Pf Dd2 growth -86
C[C@@H](NC(=O)[C@@H]1[C@@H](CO)[C@@H]2Cn3c(ccc(-c4ccccc4)c3=O)[C@H]1N2C)c1ccccc1	none
O=C(Nc1ccccc1)N1CCCCN2[C@H](C1)[C@@H](c1ccc(Br)cc1)[C@@H]2CO	none
COc1cccc(NC(=O)N(C)C[C@@H]2Oc3cc(C#Cc4ccccc4)ccc3S(=O)(=O)N([C@@H](C)CO)C[C@@H]2C)c1	Tcruzi prolif inconclusive, Pf Dd2 growth -90.7
Cc1ccc(S(=O)(=O)Nc2ccc3c(c2)C(=O)N([C@H](C)CO)C[C@@H](C)[C@H](CN(C)S(=O)(=O)c2ccc(F)cc2)OCCCC[C@H](C)O3)cc1	none (no result: Tcruzi prolif)
CN1c2ccc(Br)cc2[C@@H]2[C@@H](CCN2S(=O)(=O)c2ccccc2F)[C@H]1CO	none
C[C@H](CO)N1C[C@H](C)[C@H](CN(C)C(=O)Cc2ccccc2)OCc2cn(nn2)CCCC1=O	none
C[C@@H]1CN([C@H](C)CO)C(=O)Cc2cc(NS(=O)(=O)c3ccccc3)ccc2O[C@H]1CN(C)C	none (no result: Tcruzi prolif)
CN1[C@@H]2Cn3c(cccc3=O)[C@H]1[C@@H](C(=O)NCC1CCCCC1)[C@@H]2CO	none
O=C(NC1CCCC1)N1CCCCN2[C@H](C1)[C@@H](c1ccc(/C=C/c3ccccc3)cc1)[C@@H]2CO	none
COc1cccc(-c2ccc3c(c2)[C@H]2[C@H](CCN2C(=O)C2CCCC2)[C@@H](CO)N3)c1	Pf Dd2 growth -83 (no result: Tcruzi prolif)
C/C=C/c1ccc2c(c1)[C@@H]1[C@@H](CCN1C(=O)C1CCCC1)[C@H](CO)N2	none (no result: Tcruzi prolif)
CC(C)CC#Cc1ccc2c(c1)O[C@H](CN(C)C(=O)C1CCOCC1)[C@H](C)CN([C@H](C)CO)S2(=O)=O	none
C/C=C/c1ccc([C@H]2[C@@H](CO)N(CC3CC3)[C@@H]2CNC(=O)NC(C)C)cc1	none (no result: Tcruzi prolif)
CCNC(=O)C[C@@H]1CC[C@@H]2[C@H](COC[C@H](O)CN2C(=O)C2CC2)O1	none
CC(=O)NC[C@H]1[C@@H](c2ccc(-c3ccccc3)cc2)[C@H](CO)N1C(=O)C1CCC1	none
CC(C)NC(=O)N1[C@H](C#N)[C@H](c2ccc(C#CC3CCCC3)cc2)[C@@H]1CO	Pf Dd2 growth -88 (no result: Tcruzi prolif)
CS(=O)(=O)Nc1ccc2c(c1)[C@H]1C[C@@H](CC(=O)N3CCCCC3)O[C@H](CO)[C@H]1O2	none
CO[C@H]1CC[C@H]2CCN(C)C(=O)CCCN(C)C(=O)c3cccc(C#N)c3OC[C@@H]1O2	none (no result: Pf Dd2 growth)
C[C@@H]1CN([C@H](C)CO)C(=O)c2cc(NS(=O)(=O)c3cccs3)ccc2O[C@@H](C)CCCCO[C@H]1CN(C)Cc1ccc(C(=O)O)cc1	none (no result: Tcruzi prolif)
COc1ccc2c3c(n(C)c2c1)[C@H](CO)N(C(=O)CN1CCOCC1)CC31CN(C(=O)C2CC2)C1	none (no result: Tcruzi prolif)
C[C@@H]1CCCCO[C@H](CN(C)C(=O)NC2CCCCC2)[C@H](C)CN([C@@H](C)CO)C(=O)c2cc(NC(=O)Nc3ccc(C(F)(F)F)cc3)ccc2O1	none
C[C@H]1CN([C@@H](C)CO)C(=O)c2cc(NC(=O)Nc3cccc4ccccc34)ccc2O[C@@H]1CN(C)S(C)(=O)=O	none (no result: Tcruzi prolif)
Cc1ccc(S(=O)(=O)Nc2ccc3c(c2)C(=O)N([C@@H](C)CO)C[C@H](C)[C@@H](CN(C)Cc2ccc(C(=O)Nc4ccccc4N)cc2)OCCCC[C@@H](C)O3)cc1	Pf Dd2 growth -92 (no result: Tcruzi prolif)
C[C@@H]1CN([C@H](C)CO)C(=O)c2cccc(NC(=O)c3ccc(-c4nccs4)cc3)c2O[C@H]1CN(C)Cc1ccc(-c2ccccc2)cc1	Pf Dd2 growth -82
CNC(=O)C[C@H]1CC[C@@H]2[C@H](COc3ccc(NC(=O)C4CC4)cc3C(=O)N2C)O1	none
COc1ccc(S(=O)(=O)N(C)C[C@@H]2OCCCC[C@@H](C)Oc3ccc(NC(=O)Nc4cccc5ccccc45)cc3C(=O)N([C@@H](C)CO)C[C@@H]2C)cc1	Pf Dd2 growth -83
COc1cccc(-c2ccc([C@@H]3[C@H]4CN(CC5CC5)CCCCN4[C@H]3CO)cc2)c1	none
C[C@H]1CN([C@@H](C)CO)C(=O)c2cc(NC(=O)Nc3ccc(C(F)(F)F)cc3)ccc2O[C@@H]1CN(C)S(C)(=O)=O	none (no result: Tcruzi prolif)
C[C@@H]1CCCCO[C@H](CN(C)C(=O)Nc2ccc(C(F)(F)F)cc2)[C@H](C)CN([C@@H](C)CO)C(=O)c2cc(NC(=O)CCC(F)(F)F)ccc2O1	none
O=C(C[C@H]1CC[C@H](NC(=O)Nc2ccccc2F)[C@H](CO)O1)NCc1ccccc1	none
C[C@H]1CCCCO[C@H](CN(C)S(=O)(=O)c2ccc(F)cc2)[C@@H](C)CN([C@@H](C)CO)C(=O)c2cc(NC(=O)Cc3ccccc3)ccc2O1	Pf Dd2 growth -89 (no result: C diff HTS)
COc1ccc(-c2ccccc2[C@H]2[C@@H](C#N)N(C(=O)NC3CCCC3)[C@H]2CO)cc1	Pf Dd2 growth -94 (no result: Tcruzi prolif)
C[C@@H]1CN([C@H](C)CO)C(=O)c2cc(/C=C/c3ccccc3)cnc2O[C@H]1CN(C)C(=O)CN1CCOCC1	none (no result: Tcruzi prolif)
CCCNC(=O)N1CC2(CCN(S(=O)(=O)c3ccc(OC)cc3)CC2)c2c(n(C)c3cc(OC)ccc23)[C@@H]1CO	Pf Dd2 growth -86.0 (no result: Tcruzi prolif)
C[C@H](CO)N1C[C@H](C)[C@@H](CN(C)Cc2ccc(-c3ccccc3)cc2)Oc2c(NC(=O)c3ccc(-c4nccs4)cc3)cccc2C1=O	Pf Dd2 growth -86
O=C(C[C@H]1C=C[C@@H](NC(=O)C2CCC2)[C@H](CO)O1)NCc1ccncc1	none
COc1ccccc1-c1cccc(-c2nc(C(=O)Nc3nccs3)cc3c2[C@H](CCO)N(C(C)=O)C3)c1	Pf Dd2 growth -95 (no result: Tcruzi prolif)
C/C=C/c1ccc([C@@H]2[C@H]3CN(C(=O)c4ccncc4)CC(=O)N3[C@H]2CO)cc1	none (no result: Tcruzi prolif)
COc1ccccc1-c1cccc(-c2nc(C(=O)Nc3nccs3)cc3c2[C@@H](CCO)N(C(C)=O)C3)c1	none (no result: Tcruzi prolif)
C[C@@H]1CN([C@H](C)CO)C(=O)c2cc(NC(=O)Nc3ccc(F)cc3)ccc2O[C@@H](C)CCCCO[C@H]1CN(C)S(=O)(=O)c1ccc(F)cc1	none
